Consider 43 compounds from PubChem BioAssay AID1159577 (Broad Institute, 2015).

Out of some 1,300 compounds screened, about 240 (18%) were called active. Another 8% or so got no clear call; they are omitted. The rule behind the calls is not given here. Not all results are given here. Results with a measured potency or affinity are listed apart.

A short description of this assay: HepG2 cell cytotoxicity, dose response, cytotoxicity control, cherry-picked samples (AID 1159577).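 Note: 0% = neutral control wells and -100% = positive control wells.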 Particulars: HepG2 cytotoxicity counterscreen, plate reader; series mostly up to 19.5 µM; activity change, negative = cytotoxicity: at the top concentration. Background: A counterscreen serves to expose hits that act by an unwanted route or on another target.
Take `CO[C@@H]1CN(C)C(=O)c2cc(NC(=O)C3CC3)ccc2OC[C@H](C)N(CC2CCCC2)C[C@H]1C`: the “activity change, negative = cytotoxicity” value is -23.7% (inactive).
To `CCc1sc(N2[C@@H](C#N)[C@@H](c3ccccc3-c3ccccc3)[C@@H]2CO)nc1C` belongs -7.69% [at 21 µM] (inactive); to `CC(C)CNC[C@@H]1[C@@H](c2ccccc2)[C@@H](CO)N1Cc1ccc(F)cc1`, -9.73% (inactive).
For `CN1c2ccc(C#Cc3cccnc3)cc2[C@@H]2[C@@H](CCN2C(=O)C2CCC2)[C@@H]1CO` the value was 23.2% (inactive); for `CNC[C@@H]1Oc2cc(C#Cc3cccnc3)ccc2S(=O)(=O)N([C@H](C)CO)C[C@H]1C`, 6.27% (inactive).
For `COc1cc(CN2CC3(CCN(C(=O)c4cccnc4)CC3)c3c([nH]c4cc(OC)ccc34)[C@@H]2CO)cc(OC)c1` the value was -13.4% (inactive); for `C[C@@H]1CN([C@H](C)CO)C(=O)c2c(c3ccccc3n2C)-c2ccccc2CO[C@@H]1CN(C)Cc1cccc(F)c1`, -19.9% (inactive); for `C[C@H](CO)N1C[C@H](C)[C@@H](CN(C)S(=O)(=O)c2cccc(F)c2)OCc2ccccc2-c2c(n(C)c3ccccc23)C1=O`, 2.61% (inactive).
For the compound `COc1ccccc1S(=O)(=O)N(C)C[C@@H]1OCc2ccccc2-c2c(n(C)c3ccccc23)C(=O)N([C@@H](C)CO)C[C@@H]1C`, the “activity change, negative = cytotoxicity” value is -6.89% (inactive).
Regarding `C[C@H](CO)N1C[C@H](C)[C@@H](CN(C)Cc2ccc(Oc3ccccc3)cc2)OCc2ccccc2-c2c(n(C)c3ccccc23)C1=O`, the “activity change, negative = cytotoxicity” value is 11.4% (inactive).
To `COc1ccccc1S(=O)(=O)N(C)C[C@H]1OCc2ccccc2-c2c(n(C)c3ccccc23)C(=O)N([C@@H](C)CO)C[C@@H]1C` belongs 11.2% (inactive).
To `COc1cccc(CN(C)C[C@H]2OCc3ccccc3-c3c(n(C)c4ccccc34)C(=O)N([C@H](C)CO)C[C@@H]2C)c1` belongs -23.4% [at 21 µM] (inactive).
To `C[C@H]1CN([C@@H](C)CO)C(=O)c2c(c3ccccc3n2C)-c2ccccc2CO[C@@H]1CN(C)Cc1cccc(O)c1` belongs -19.8% [at 21 µM] (inactive); to `C[C@H](CO)N1C[C@H](C)[C@@H](CN(C)Cc2cccc(C(=O)Nc3ccccc3N)c2)OCc2ccccc2-c2c(n(C)c3ccccc23)C1=O`, 2.47% (inactive); to `C[C@H]1CN([C@@H](C)CO)C(=O)c2c(c3ccccc3n2C)-c2ccccc2CO[C@H]1CN(C)C(=O)Nc1ccc(-c2ccccc2)cc1`, 29.3% (inactive).
On to `C[C@H](CO)N1C[C@H](C)[C@H](CN(C)S(=O)(=O)c2ccc(Cl)cc2)OCc2ccccc2-c2c(n(C)c3ccccc23)C1=O`, for which the “activity change, negative = cytotoxicity” value was -12.9% [at 21 µM] (inactive).
For `Cc1ccc(S(=O)(=O)N(C)C[C@H]2OCc3ccccc3-c3c(n(C)c4ccccc34)C(=O)N([C@H](C)CO)C[C@@H]2C)cc1` the value was 10.1% (inactive); for `O=C(C[C@H]1C[C@H]2c3cc(NC(=O)Cc4ccncc4)ccc3O[C@H]2[C@H](CO)O1)NCc1ccccc1`, -6.36% (inactive); for `COc1cccc(NC(=O)N(C)C[C@@H]2Oc3cc(C#Cc4ccccc4)ccc3S(=O)(=O)N([C@H](C)CO)C[C@@H]2C)c1`, 0.444% (inactive).
For `COc1ccc(S(=O)(=O)N(C)C[C@H]2Oc3ncc(-c4ccncc4)cc3C(=O)N([C@H](C)CO)C[C@@H]2C)cc1` the value was 2.98% [at 21 µM] (inactive); for `COc1ccc(C#Cc2ccc3c(c2)O[C@@H](CN(C)C(=O)Nc2cccc(OC)c2)[C@H](C)CN([C@H](C)CO)S3(=O)=O)cc1`, -20% (inactive); for `C[C@@H]1CN([C@@H](C)CO)C(=O)c2cccc(NC(=O)c3cnccn3)c2O[C@@H]1CN(C)Cc1ccc(-c2ccccc2)cc1`, -9.22% (inactive).
For `COc1ccc(NC(=O)N2CCC3(CC2)CN(C(=O)C2CCC2)[C@@H](CO)c2c3c3ccc(OC)cc3n2C)cc1` the value was 11.9% (inactive); for `C[C@H](CO)N1C[C@H](C)[C@@H](CN(C)C(=O)[C@H](C)c2ccccc2)OCc2ccccc2-c2c(n(C)c3ccccc23)C1=O`, 3.44% (inactive); for `C[C@@H]1CN([C@@H](C)CO)C(=O)c2c(c3ccccc3n2C)-c2ccccc2CO[C@@H]1CN(C)C(=O)[C@H](C)c1ccccc1`, -14.1% (inactive).
As to `CO[C@@H]1CN(C)C(=O)c2ccc(NC(=O)NC(C)C)cc2OC[C@@H](C)N(Cc2ccccc2)C[C@H]1C`, the “activity change, negative = cytotoxicity” value is 14.9% (inactive).
For `COc1cccc(NC(=O)N2[C@H](CO)[C@H](c3ccccc3)[C@H]2CNCC(C)C)c1` the value was -12.9% (inactive); for `COc1ccc(-c2ccccc2[C@H]2[C@@H](C#N)N(C(=O)NC3CCCC3)[C@H]2CO)cc1`, -5.87% (inactive); for `COc1ccc(NC(=O)Nc2ccc3c(c2)CC(=O)N([C@H](C)CO)C[C@H](C)[C@@H](CN(C)CC2CCCCC2)O3)cc1`, -30.7% (inactive).
For `C[C@@H]1CN([C@@H](C)CO)C(=O)c2cc(NC(=O)Nc3ccc(C(F)(F)F)cc3)ccc2O[C@H]1CN(C)C(=O)Nc1cccc2ccccc12` the value was -13.1% [at 21 µM] (inactive).
For `C[C@H](CO)N1C[C@H](C)[C@H](CN(C)CC2CC2)Oc2ccc(NS(=O)(=O)c3ccc(Cl)cc3)cc2CC1=O` the value was 0.335% (inactive); for `C[C@@H]1CN([C@@H](C)CO)C(=O)c2cc(NC(=O)C3CC3)ccc2O[C@H]1CN(C)CC1CCCCC1`, -8.49% (inactive).
Take `C[C@@H]1CN([C@@H](C)CO)C(=O)Cc2cc(NC(=O)Nc3ccc4c(c3)OCO4)ccc2O[C@@H]1CN(C)CC1CC1`: the “activity change, negative = cytotoxicity” value is -3.92% (inactive).
To `C[C@H](CO)N1C[C@H](C)[C@H](CN(C)CC2CC2)Oc2ccc(NC(=O)Nc3cccc4ccccc34)cc2CC1=O` belongs -5.7% (inactive); to `COc1ccc(C#Cc2ccc3c(c2)O[C@@H](CN(C)S(=O)(=O)c2ccccc2F)[C@@H](C)CN([C@H](C)CO)S3(=O)=O)cc1`, -9.31% (inactive); to `OC[C@@H]1[C@@H](c2ccccc2)C2(CN(CC3CC3)C2)N1Cc1ccc(F)cc1`, 2.98% (inactive).
To `COCC(=O)Nc1ccc2c(c1)C(=O)N(C)C[C@H](OC)[C@H](C)CN(Cc1cc(F)ccc1F)[C@H](C)CO2` belongs 10.4% (inactive); to `COc1ccc(NC(=O)N(C)C[C@H]2Oc3c(NC(=O)Nc4ccccc4)cccc3C(=O)N([C@@H](C)CO)C[C@H]2C)cc1`, 3.11% (inactive).
Regarding `C[C@H](CO)N1C[C@H](C)[C@@H](CN(C)Cc2ccc(-c3ccccc3)cc2)Oc2c(NC(=O)c3ccc(-c4nccs4)cc3)cccc2C1=O`, the “activity change, negative = cytotoxicity” value was -7.21% (inactive).
For `COc1ccc(CN(C)C[C@@H]2Oc3c(NC(=O)c4ccc(-c5nccs5)cc4)cccc3C(=O)N([C@@H](C)CO)C[C@H]2C)cc1` the value was -15% (inactive).
To `COc1ccc(S(=O)(=O)N(C)C[C@H]2Oc3c(NC(=O)Nc4cccc5ccccc45)cccc3C(=O)N([C@@H](C)CO)C[C@H]2C)cc1` belongs 6.17% (inactive).
For `COc1ccc(S(=O)(=O)N(C)C[C@@H]2Oc3c(NC(=O)Nc4cccc5ccccc45)cccc3C(=O)N([C@H](C)CO)C[C@@H]2C)cc1` the value was 23.4% (inactive).
As for `COc1ccc(S(=O)(=O)Nc2cccc3c2O[C@H](CN(C)Cc2ccc(-c4ccccc4)cc2)[C@@H](C)CN([C@H](C)CO)C3=O)cc1`, the “activity change, negative = cytotoxicity” value was -14.6% [at 21 µM] (inactive).
